# Shown are actives, neighbours in structure and some others; about 2.9% of the full set was active somewhere.
# CRFBP-R2 agonist – agonists of human CRF-binding protein/CRF-R2 receptor complex. AID 588473. 0.46% of 350,000 active. activation, % at 13.2 µM. HEK293 CRF-R2/CRF-BP, calcium dye fluorescence (FLIPR); percent of saturating CRF peptide response;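 active = activation of at least 50%, plus an integration ratio under a set limit after plate pattern correction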;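 also: plate controls were neutral control wells without compound for no effect and CRF at EC100 for full effect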
# MEKK2 WT-MEK5 – raises or lowers MEK5 binding to wildtype human MEKK2 PB1 domain; Q9Y2U5; bead flow cytometry, Alexa488-MEK5 binding to MEKK2 WT; actives lie on both sides; binding response (% of control), % at 10 µM; 1.1% of 290,000 active; AID 1531; in the data active = binding response below about 67% or above about 130%
# ABCB6 inh 2 – human ABCB6 transporter inhibition | K562-ABCB6 porphyrin accumulation, flow cytometry, 1 h; active compounds read low | fluorescence ratio to DMSO, % at 10 µM | 0.19% of 360,000 active | AID 602162 | Q9NP58;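 active = fluorescence ratio to DMSO below 75%, the collection mean minus 3 SD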;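 also: signal is porphyrin accumulated inside mitochondria; 100% equals median channel fluorescence of DMSO control wells; lower ratio means ABCB6 inhibition with less porphyrin fluorescence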
# MEKK2 mut-MEK5 – signal of MEK5 binding to mutant human MEKK2 PB1 domain. percent response, % at 10 µM. 0.35% of 290,000 active. bead flow cytometry, Alexa488-MEK5 binding to MEKK2 mutant; in the data active = percent response above about 24%, passing the limit was not always enough
# CRFBP-R2 block – antagonists of CRF-binding protein/CRF-R2 receptor complex; 0.59% of 350,000 active; HEK293 CRF-R2/CRF-BP, CRF-induced calcium fluorescence; inhibition, % at 11.8 µM;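 active = inhibition of the ligand-induced calcium signal above about 50% at the single tested concentration, limit read from the data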
# MEKK3 PB1 HTS – MEKK3-MEK5 PB1 interaction, increase or decrease; binding response (% of control), % at 10 µM; 1.4% of 290,000 active; bead-based flow cytometry, Alexa488-MEK5 binding to MEKK3; actives lie on both sides; 0 = blocked by unlabeled MEK5, 100 = vehicle; AID 1529; Q99759;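 active = binding response more than 3 SD above or below the average of its plate-row segment, actives on both sides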;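 also: Alexa488 bead fluorescence after subtracting the streptavidin-only scavenger bead signal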
# Target sequence (Q99759 whole entry, looked up): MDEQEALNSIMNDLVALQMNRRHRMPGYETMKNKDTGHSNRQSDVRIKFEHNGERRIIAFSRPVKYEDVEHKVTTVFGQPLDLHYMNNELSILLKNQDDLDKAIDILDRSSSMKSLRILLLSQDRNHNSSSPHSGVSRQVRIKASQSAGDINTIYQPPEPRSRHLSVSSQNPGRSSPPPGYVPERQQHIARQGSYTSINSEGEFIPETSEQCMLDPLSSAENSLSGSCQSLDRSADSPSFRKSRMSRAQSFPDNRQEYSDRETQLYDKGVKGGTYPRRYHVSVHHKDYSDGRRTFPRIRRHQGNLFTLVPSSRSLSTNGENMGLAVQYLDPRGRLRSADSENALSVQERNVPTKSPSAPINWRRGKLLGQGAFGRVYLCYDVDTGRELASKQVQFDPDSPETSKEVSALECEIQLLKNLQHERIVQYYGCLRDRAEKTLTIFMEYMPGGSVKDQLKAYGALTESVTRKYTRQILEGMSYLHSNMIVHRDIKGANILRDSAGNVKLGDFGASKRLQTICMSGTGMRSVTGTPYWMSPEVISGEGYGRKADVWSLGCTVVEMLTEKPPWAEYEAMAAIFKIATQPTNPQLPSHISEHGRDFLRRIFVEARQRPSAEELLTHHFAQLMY
# * marks the source's active call; other numbers are inactive results; . = no result given; [ ] = remark or other dose.
SMILES,CRFBP-R2 agonist,MEKK2 WT-MEK5,ABCB6 inh 2,MEKK2 mut-MEK5,CRFBP-R2 block,MEKK3 PB1 HTS
CCCCC(=O)NNC(=S)NC(=O)c1ccc(C)cc1,135*,64,99,-12,49,94
CN(CCCC(=O)NCc1ccc2c(c1)OCO2)S(=O)(=O)c1ccc([N+](=O)[O-])cc1,0,110,99,7,9,103
CCOc1ccc(Br)cc1C1=CC(=O)C[C@H](c2ccc(OC)cc2)C1,163*,.,105,.,-77,.
Cc1ccc(NC(=O)COC(=O)c2cccnc2Cl)cc1S(=O)(=O)N1CCOCC1,-3,.,95,.,64*,.
Cc1cccc(C)c1NC(=O)c1sccc1SCc1cccc(C(F)(F)F)c1,12,101,90,2,71*,103
Cc1cc(-c2cc(C(=O)O)c3ccccc3n2)c(C)s1,2,98,99,-1,11,103
CC(Sc1ccc(Cl)cc1)C(=O)NNC(=O)c1csc(N2CCOCC2)n1 (stereo not drawn),0,101,89,3,-7,100
CCCN1CCN(C2CCCCC2NS(=O)(=O)c2ccc(Cl)cc2)CC1 (stereo not drawn),7,97,100,-7,51*,100
COc1cc([C@H]2Oc3c(OC)cc(CCCO[C@@H]4O[C@H](CO)[C@@H](O)[C@H](O)[C@H]4O)cc3[C@@H]2CO)ccc1O,-3,.,97,.,-2,.
Cc1cccc(C)c1OCC(O)Cn1nnc2ccccc21 (stereo not drawn),-1,102,94,6,65*,99
Cc1occc1-c1nnc(SCC(=O)Nc2ccccc2)n1C,1,-13*,97,3,5,92
CN1CCN(c2ccccc2NC(=O)c2ccc(-c3ccccc3[N+](=O)[O-])o2)CC1,1,135*,98,20,-25,106
CC(C)(C)C(=O)NC(=S)NNC(=O)c1ccc(-c2ccccc2)cc1,163*,76,98,-16,-107,86
COc1ccc(C#Cc2c(-c3ccccc3)n(-c3ccccc3)c3ccc(CO)cc23)cc1,2,.,93,.,118*,.
Cc1ccc(Sc2c(C=O)c3ccccc3n2C)cc1,9,102,98,3,58*,106
N#Cc1c(-c2ccc(F)cc2)cc(-c2ccccc2)nc1SCC(=O)NCC(=O)O,62*,68,91,-19,-11,69
CCC(=O)N1CCc2cc(OC)c(OC)cc2C1COc1ccc(F)cc1 (stereo not drawn),0,98,93,-1,6,97
CC(Sc1nnc(C2CC2)n1C1CC1)C(=O)NC1(C#N)CCCCC1 (stereo not drawn),0,.,94,.,2,.
COc1ccccc1C(=O)NCCC(=O)N1CCCCC1,-1,105,95,9,11,104
O=c1oc(-c2ccco2)nc2sc3c(c12)CCCC3,1,107,103,6,52*,104
Cc1nn(CC(=O)NC(C)C(C)C)c(C)c1S(=O)(=O)N1CCCCC1 (stereo not drawn),1,.,104,.,-11,.
Cc1ccc(NC(=O)C(C)OC(=O)/C=C/c2ccccc2)cc1S(=O)(=O)N1CCOCC1 (stereo not drawn),3,.,99,.,-6,.
O=C(c1ccccc1)c1nc2ccccc2[nH]c1=O,-1,101,100,2,67*,101
C[C@H](NC(=O)[C@@H]1Cc2ccccc2CN1)C(=O)NC1CCCCC1,0,104,87,11,93*,104
CC(=O)OC1CC(C)N(C(=O)c2ccccc2)c2ccc(C)cc21 (stereo not drawn),-3,105,101,5,8,106
SMILES,CRFBP-R2 agonist,MEKK2 WT-MEK5,ABCB6 inh 2,MEKK2 mut-MEK5,CRFBP-R2 block,MEKK3 PB1 HTS
CCOC(=O)c1c(C)[nH]c(C)c1C(=O)COC(=O)/C=C/c1ccc(Cl)cc1,-2,94,102,-3,129*,95
COc1ccccc1C(=O)Oc1ccc2c(c1)O/C(=C\c1ccncc1)C2=O,124*,97,102,-4,-60,91
COc1ccc(NC(=O)CSc2nc(SC)ns2)cc1,-1,98,92,-1,15,107
CN(C)CC/C=C1/c2ccccc2Sc2c(O)cc(Cl)cc21,2,105,114,10,-14,103
Cc1[nH]c2ccccc2c1C(=O)C(=O)NCCCc1ccccc1,2,109,101,9,-10,106
CC(=O)c1sc(NC(=O)CCS(=O)(=O)c2ccc(Cl)cc2)nc1C,-1,.,102,.,62*,.
Cc1ccc(CCN2CC(C(=O)NCCCN3CCC(C)CC3)CC2=O)cc1 (stereo not drawn),0,100,98,-2,2,94
CS(=O)(=O)N(Cc1ccc(Cl)cc1)c1ccc(C(=O)NCCSc2ccccn2)cc1,54*,102,89,1,2,99
COC(=O)c1ccc(COc2cc(C)ccc2C)o1,-1,107,91,4,5,103
Cc1cccc(C(=O)NC(=S)NNC(=O)c2cccs2)c1,270*,102,98,-1,-75,102
COc1ccc(N/C(=N/c2nc(C)cc(C)n2)NC(=O)c2ccccc2)cc1,0,101,95,-1,1,102
CN(Cc1nc(-c2ccccn2)no1)S(=O)(=O)c1ccc(Cl)cc1,54*,96,105,-6,-128,86
O=c1[nH][nH]cc1C=Nc1ccccc1O,0,101,68*,2,-7,105
CN(Cc1cccc(Cl)c1)C(=O)C1CCC(=O)N(C2CC2)C1 (stereo not drawn),0,102,103,2,81*,101
O=C1CC2(CCCC2)C(=O)N1c1ccc(S(=O)(=O)NCC2CC2)cc1Cl,-6,84,100,-9,8,82
N#Cc1ccccc1CSc1nc2ccsc2c(=O)n1Cc1ccccn1,-1,100,103,-1,9,104
COc1ccccc1N/C=C/c1onc(C)c1[N+](=O)[O-],89*,104,108,0,-68,107
COc1ccccc1Nc1ccc(S(=O)(=O)N2CCCCC2)cc1[N+](=O)[O-],-2,98,102,18,51*,105
CC(C)N(Cc1nc(-c2ccccc2)no1)C(=O)C(C)(C)C,0,101,100,1,-6,99
CCN(Cc1nc(-c2ccc(OC)cc2)no1)C(=O)c1ccoc1C,-1,101,98,1,6,102
